Drawing on PubChem BioAssay (NCATS), this text covers Z-AUC, Potency and z-score for 21 molecules.

Records with an inconclusive call do not appear. Calls of active or inactive are those of the source. The call rests on the fitted dose curve.

Assay [1] in a line: qHTS drug screen for cell cycle checkpoint inhibitors in PARPi-resistant BRCA-mutant ovarian cancer cell lines. (AID 1963452). Conditions: PEO1/OlaR viability, CellTiter-Glo luminescence, 96 h; for Z-AUC: stronger effect = lower value. In a few lines:
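PEO1, PEO4 and PEO1/OlaR ovarian cancer cells, 600 per well, exposed 96 h at 37C to a dilution series. Viability read by CellTiter-Glo luminescence, normalized to DMSO and empty wells; activity summarized as Z-AUC.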
A general note: In qHTS, concentration-response curves come from the screen itself.

A short description of assay [2]: qHTS for identification of novel therapeutic agents for treatment of microphthalmiaassociated transcription factor (MiT) renal cell carcinoma (RCC) (AID 1963991).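 On z-score: curves scaled with 100% = DMSO viability and 0% = empty wells.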 Conditions: CellTiter-Glo, 48 h; for Potency: active = Z-AUC below -0.8 in all three lines; for z-score: stronger effect = lower value. In a few lines: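 UOK109/UOK124/UOK145 (TFE3 fusions, three partners); 500 cells/well; MIPE v4.0, 1912 cpds, 11 conc.; 48 h, 37 C; CellTiter-Glo, 15 min RT; lum. Norm.: DMSO 100%, empty 0%.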

Where [3] appears, read: measured here: PEO1 parental Z-AUC.
Where [4] appears, read: TFE3-RCC UOK109 viability, measured here: UOK109 Z-AUC.
Where [5] appears, read: TFE3-RCC viability, measured here: UOK124 Z-AUC.
Setting [6] is: TFE3-RCC viability, measured here: UOK145 Z-AUC.
Potency means the concentration at half of the fitted maximal effect.

Regarding `Cc1cnc(Nc2ccc(CN3CCOCC3)cc2)nc1Nc1cccc(S(=O)(=O)NC(C)(C)C)c1`, the values for the Z-AUC in assay [1], in assay [1] (setting [3]) and in assay [1] (measured here: PEO4 Z-AUC) were -2.02 (inactive), -1.2 and -1.56, respectively. Further, in assay [2] (TFE3-RCC UOK109 viability), the Potency was 4180 nM (active). Besides, the z-score in assay [2] (setting [4]) was -1.32; in assay [2] (setting [5]), -0.971; in assay [2] (setting [6]), -1.1.

As to `Cn1cc(-c2ccc3ncc(Cc4ccc5ncccc5c4)n3n2)cn1`, the Z-AUC in assay [1] is 0.547 (inactive); in assay [1] (setting [3]), 0.877; in assay [1] (measured here: PEO4 Z-AUC) it was 0.786. The z-score in assay [2] (setting [4]) was -0.236; in assay [2] (setting [5]), 0.125; in assay [2] (setting [6]), -0.113.

For `CC(C)C[C@H](NC(=O)[C@@H](NC(=O)c1cccc(-c2ccccc2)n1)[C@@H](C)O)B(O)O`, the Potency was 60.1 nM (active) in assay [1] and 469 nM (active) in assay [2] (TFE3-RCC UOK109 viability). Further, the Z-AUC in assay [1] (setting [3]) was -2.93; in assay [1] (measured here: PEO4 Z-AUC), -3.51. Also, the z-score is -1.47 in assay [2] (setting [4]), -3.68 in assay [2] (setting [5]) and -3.39 in assay [2] (setting [6]).

On to `N#Cc1c(NC(=O)c2cccc3ccccc23)sc2c1CCCC2`, for which the Z-AUC in assay [1] is -0.477 (inactive); in assay [1] (setting [3]) it was -0.695; in assay [1] (measured here: PEO4 Z-AUC) it was -0.753. The Potency in assay [2] (TFE3-RCC UOK109 viability) was 833 nM (active). In addition, the z-score was -1.37 in assay [2] (setting [4]), -1.52 in assay [2] (setting [5]) and -1.31 in assay [2] (setting [6]).

As for `COc1cc(OC)c(NC(=O)Nc2cc(C)on2)cc1Cl`, the results for the Z-AUC in assay [1], in assay [1] (setting [3]) and in assay [1] (measured here: PEO4 Z-AUC) were 1.05 (inactive), 1.02 and 1.3, respectively. The z-score is 0.422 in assay [2] (setting [4]), 0.71 in assay [2] (setting [5]) and 0.616 in assay [2] (setting [6]).

On to `CCN(C(=O)c1c(O)c2c(Cl)cccc2n(C)c1=O)c1ccccc1`, for which the Z-AUC in assay [1] is -0.417 (inactive); in assay [1] (setting [3]), -0.714; in assay [1] (measured here: PEO4 Z-AUC), -1.09. Also, the z-score in assay [2] (setting [4]) turned out to be 0.408; in assay [2] (setting [5]), 0.904; in assay [2] (setting [6]), 0.468.

For `CC(=O)O[C@H]1C[C@@H]2CC[C@H]3[C@H]4C[C@H]([N+]5(C)CCCCC5)[C@@H](OC(C)=O)[C@@]4(C)CC[C@@H]3[C@@]2(C)C[C@H]1[N+]1(C)CCCCC1`, the results for the Z-AUC in assay [1], in assay [1] (setting [3]) and in assay [1] (measured here: PEO4 Z-AUC) were 0.98 (inactive), 1.06 and 1.25, respectively. Besides, the z-score in assay [2] (setting [4]) was 0.763; in assay [2] (setting [5]) it was 0.611; in assay [2] (setting [6]), -1.4.

Turning to `C[C@H](CCC(=O)O)[C@H]1CCC2C3C[C@H](O)[C@@H]4C[C@H](O)CC[C@]4(C)C3CC[C@@]21C` (stereo not given in full), the results for the Z-AUC in assay [1], in assay [1] (setting [3]) and in assay [1] (measured here: PEO4 Z-AUC) were 0.00585 (inactive), 0.454 and 0.29, respectively. Moreover, the z-score in assay [2] (setting [4]) amounted to 0.156; in assay [2] (setting [5]), 0.446; in assay [2] (setting [6]) it was 0.00817.

On to `Cc1cc(O)c2c(c1)C(=O)c1cccc(O)c1C2=O`, for which the Z-AUC in assay [1] was -0.855 (inactive); in assay [1] (setting [3]), 0.00192; in assay [1] (measured here: PEO4 Z-AUC), -0.281. For the same molecule, the z-score in assay [2] (setting [4]) is -0.138; in assay [2] (setting [5]), 0.712; in assay [2] (setting [6]), 0.0822.

For the molecule `O=C(Nc1ccc(Oc2ccnc3[nH]ccc23)c(F)c1)c1cccn(-c2ccc(F)cc2)c1=O`, the Z-AUC in assay [1] is -0.152 (inactive); in assay [1] (setting [3]) it was 0.598; in assay [1] (measured here: PEO4 Z-AUC) it was 0.646. The z-score in assay [2] (setting [4]) was determined as 0.0941; in assay [2] (setting [5]), 0.0675; in assay [2] (setting [6]), 0.349.

Turning to `Nc1ccn(C[C@@H](CO)OCP(=O)(O)O)c(=O)n1`, the Z-AUC in assay [1] is -1.33 (inactive); in assay [1] (setting [3]) it was -0.089; in assay [1] (measured here: PEO4 Z-AUC), -0.602. Besides, the z-score in assay [2] (setting [4]) is 1.6; in assay [2] (setting [5]), 1.03; in assay [2] (setting [6]), 1.52.

As to `CC(Oc1ccc(O)cc1)(P(=O)(O)O)P(=O)(O)O`, the Z-AUC in assay [1] was 0.474 (inactive); in assay [1] (setting [3]), 0.34; in assay [1] (measured here: PEO4 Z-AUC), 0.383. Further, the values for the z-score in assay [2] (setting [4]), in assay [2] (setting [5]) and in assay [2] (setting [6]) were 0.171, 0.237 and 0.233, respectively.

For the molecule `COc1ccc(C=Cc2cc(OC)c(OC)c(OC)c2)cc1NC(=O)[C@H](N)CO`, the Potency in assay [1] is 54.9 nM (active); in assay [2] (TFE3-RCC UOK109 viability) it was 10.5 nM (active). Further, the Z-AUC in assay [1] (setting [3]) is -1.39; in assay [1] (measured here: PEO4 Z-AUC), -1.42. Moreover, the z-score was -2.33 in assay [2] (setting [4]), -3.86 in assay [2] (setting [5]) and -1.55 in assay [2] (setting [6]).

Take `O=C1NC(O)CCN1[C@@H]1O[C@H](CO)[C@H](O)[C@H]1O` (stereo not given in full): the Z-AUC is -0.827 (inactive) in assay [1], -1.1 in assay [1] (setting [3]) and -1.36 in assay [1] (measured here: PEO4 Z-AUC). The z-score in assay [2] (setting [4]) stood at 0.896; in assay [2] (setting [5]) it was 0.732; in assay [2] (setting [6]) it was 0.58.

As for `CCCNS(=O)(=O)Nc1ncnc(OCCOc2ncc(Br)cn2)c1-c1ccc(Br)cc1`, the results for the Z-AUC in assay [1], in assay [1] (setting [3]) and in assay [1] (measured here: PEO4 Z-AUC) were 0.736 (inactive), 0.726 and 1.05, respectively. The z-score was found to be 1.06 in assay [2] (setting [4]), 1.04 in assay [2] (setting [5]) and 0.601 in assay [2] (setting [6]).

On to `NC(=O)c1cccc(-c2cccc(OC(=O)NC3CCCCC3)c2)c1`, for which the Z-AUC in assay [1] was -0.0721 (inactive); in assay [1] (setting [3]) it was 0.554; in assay [1] (measured here: PEO4 Z-AUC), -0.318. Moreover, the z-score was 0.801 in assay [2] (setting [4]), 0.852 in assay [2] (setting [5]) and 0.744 in assay [2] (setting [6]).

As to `O=C(CN1C(=O)C2(CCCC2)NC[C@H]1c1cc(F)cc(F)c1)Nc1ccc2c(c1)C[C@@]1(C2)C(=O)Nc2ncccc21`, the Z-AUC in assay [1] was 0.0664 (inactive); in assay [1] (setting [3]), -0.0432; in assay [1] (measured here: PEO4 Z-AUC), 0.449. Also, the z-score in assay [2] (setting [4]) was found to be 1.1; in assay [2] (setting [5]), 0.765; in assay [2] (setting [6]) it was 1.18.

Turning to `CCCc1nc(C(C)(C)O)c(C(=O)O)n1Cc1ccc(-c2ccccc2-c2nn[nH]n2)cc1`, the Z-AUC was 0.227 (inactive) in assay [1], 0.788 in assay [1] (setting [3]) and 1.03 in assay [1] (measured here: PEO4 Z-AUC). Further, the z-score is 1.09 in assay [2] (setting [4]), 0.526 in assay [2] (setting [5]) and 0.646 in assay [2] (setting [6]).

For `O=C(c1ccc(F)cc1)N1CCC[C@H](c2nc(-c3ccc(F)cc3)no2)C1`, the results for the Z-AUC in assay [1], in assay [1] (setting [3]) and in assay [1] (measured here: PEO4 Z-AUC) were 1.14 (inactive), 0.372 and 0.34, respectively. For the same molecule, the z-score in assay [2] (setting [4]) came out at 1.39; in assay [2] (setting [5]), 0.757; in assay [2] (setting [6]) it was 0.391.

On to `CC(Cc1ccc(O)c(O)c1)(NN)C(=O)O` (stereo not given), for which the Z-AUC in assay [1] was 1.29 (inactive); in assay [1] (setting [3]), 0.784; in assay [1] (measured here: PEO4 Z-AUC), 0.906. In addition, the z-score turned out to be 0.533 in assay [2] (setting [4]), 0.304 in assay [2] (setting [5]) and 0.315 in assay [2] (setting [6]).

`CC(C(C)N1CC(=O)NC(=O)C1)N1CC(=O)NC(=O)C1` (stereo not given): the Z-AUC is 0.386 (inactive) in assay [1], 0.374 in assay [1] (setting [3]) and 0.397 in assay [1] (measured here: PEO4 Z-AUC). Further, the z-score in assay [2] (setting [4]) is -0.243; in assay [2] (setting [5]) it was -1.76; in assay [2] (setting [6]), -0.193.
